The AC50 is the concentration giving half of the maximal activity seen.

Values joined by “and” are separate entries in the source; they are usually repeats but may differ in a detail not shown here. Identical values can stand only once. Inconclusive results are not listed. Active and inactive are the calls of the source. How the source made its calls, unless noted: active means hit-call score of the fitted dose curve at least 0.9, where 1 is the maximum; inconclusive means response in the unintended direction; inactive means score below 0.9.

This is an account of results in PubChem BioAssay (EPA / NIEHS).

For assay [1], the target named is rat CYP2A2, Cyp2a2 (gene 24895) (UniProt P15149). Description: NVS_ADME_rCYP2A2: NovaScreen (NVS) CYP450-related Enzyme Activity (ADME) Assay for rat CYP2A2 (AID 2283116). In a few lines:
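Cell-free recombinant rat CYP2A2 activity with fluorogenic substrate, fluorescence read 0.2 h after dosing. Chemicals screened at 10 uM in duplicate, hits then run in concentration-response up to 20 uM; signal loss versus acetonitrile baseline.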

The target in assay [2] is human Caspase 5 (CASP5), CASP5 (gene 838) (UniProt P51878). Description: NVS_ENZ_hCASP5: NovaScreen (NVS) Enzymatic Assay for human Caspase 5 (CASP5) (AID 2283137). In outline:
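Recombinant E. coli-expressed human caspase 5 in a cell-free enzyme assay; fluorescence intensity read 2 hours after chemical dosing. Single-concentration duplicate screen at 25 uM, then concentration-response up to 50 uM for hits; DMSO negative control.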

In assay [3] the target is human CYP2C9, CYP2C9 (gene 1559) (UniProt P11712). Description: NVS_ADME_hCYP2C9: NovaScreen (NVS) CYP450-related Enzyme Activity (ADME) Assay for human CYP2C9 (AID 2283108). In outline: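 Recombinant human CYP2C9 expressed in SF9 cells, fluorogenic substrate, fluorescence read 0.75 h after dosing. Chemicals first run in duplicate at 10 uM, with actives followed in concentration series; loss of signal versus acetonitrile baseline.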
Sequence of human CYP2C9, CYP2C9 (gene 1559) (P11712 whole entry, looked up): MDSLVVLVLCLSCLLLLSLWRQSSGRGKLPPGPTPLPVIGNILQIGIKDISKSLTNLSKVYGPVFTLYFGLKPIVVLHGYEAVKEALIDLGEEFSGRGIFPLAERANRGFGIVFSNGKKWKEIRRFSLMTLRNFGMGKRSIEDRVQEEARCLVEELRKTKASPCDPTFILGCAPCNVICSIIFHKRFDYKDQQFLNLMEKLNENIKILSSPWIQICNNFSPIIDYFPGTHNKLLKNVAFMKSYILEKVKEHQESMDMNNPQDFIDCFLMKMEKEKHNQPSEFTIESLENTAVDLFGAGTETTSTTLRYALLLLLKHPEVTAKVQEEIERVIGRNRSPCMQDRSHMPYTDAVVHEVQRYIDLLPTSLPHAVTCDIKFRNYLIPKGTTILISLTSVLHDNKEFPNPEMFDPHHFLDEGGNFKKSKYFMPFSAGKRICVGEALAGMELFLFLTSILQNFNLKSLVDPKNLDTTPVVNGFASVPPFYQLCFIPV

The target of assay [4] is Cytochrome P450 3A4 (Homo sapiens) (UniProt P08684). Description: NVS_ADME_hCYP3A4: NovaScreen (NVS) CYP450-related Enzyme Activity (ADME) Assay for human CYP3A4 (AID 2283110). In a few lines:
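Cell-free recombinant enzyme expressed in insect cells; fluorescent substrate turnover read after 0.33 h, acetonitrile as negative control. Primary screen in duplicate at 10 uM, actives then tested in concentration series.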

The target of assay [5] is Cytochrome P450 2C19 (Homo sapiens) (UniProt P33261). Description: NVS_ADME_hCYP2C19: NovaScreen (NVS) CYP450-related Enzyme Activity (ADME) Assay for human CYP2C19 (AID 2283113).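 Further: potency for inhibition seen as loss of fluorescent signal.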 In outline: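 Cell-free assay of recombinant human CYP2C19 expressed in insect cells, with a fluorogenic substrate; fluorescence intensity read 1 hour after dosing. Loss of signal relative to acetonitrile negative control indicates inhibition. Primary screen at 10 uM in duplicate, then concentration series.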

In assay [6] the target is rat CYP2A1, Cyp2a1 (gene 24894) (UniProt P11711). Nature of the assay: NVS_ADME_rCYP2A1: NovaScreen (NVS) CYP450-related Enzyme Activity (ADME) Assay for rat CYP2A1 (AID 2283114; active means hit-call score of the fitted dose curve at least 0.9, where 1 is the maximum; inactive means score below 0.9). In a few lines:
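Recombinant rat CYP2A1, cell-free, fluorogenic substrate turnover read by fluorescence intensity 0.75 h after dosing. Primary screen at 10 uM in duplicate; actives rerun as concentration-response up to 20 uM; loss of signal versus acetonitrile control.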

Another assay concerns rat CYP2B1, gene 24300. Description: NVS_ADME_rCYP2B1: NovaScreen (NVS) CYP450-related Enzyme Activity (ADME) Assay for rat CYP2B1 (AID 2283117). In outline: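 Recombinant rat CYP2B1 with fluorogenic substrate, read at 0.75 h. Primary screen in duplicate at 10 uM; compounds meeting threshold (e.g., 30% inhibition) re-run in concentration-response up to 20 uM. Fitted against acetonitrile control.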

In assay [7] the target is rat CYP2C11, Cyp2c11 (gene 29277) (UniProt P08683). Description: NVS_ADME_rCYP2C11: NovaScreen (NVS) CYP450-related Enzyme Activity (ADME) Assay for rat CYP2C11 (AID 2283118). In outline:
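Cell-free recombinant rat enzyme with fluorescent substrate; readout 0.33 h after dosing, loss of signal versus acetonitrile control. Initial duplicate single-point at 10 uM; actives rerun in concentration series.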

The target in assay [8] is rat CYP2C12, Cyp2c12 (gene 25011) (UniProt P11510). Nature of the assay: NVS_ADME_rCYP2C12: NovaScreen (NVS) CYP450-related Enzyme Activity (ADME) Assay for rat CYP2C12 (AID 2283119). In outline:
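Cell-free recombinant rat CYP2C12 activity read by fluorescence 0.5 h after dosing; loss of signal versus acetonitrile control. Primary screen in duplicate at 10 uM; actives then run in concentration-response format.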

Assay [9] has as its target rat CYP2C13, Cyp2c13 (gene 171521) (UniProt P20814). Description: NVS_ADME_rCYP2C13: NovaScreen (NVS) CYP450-related Enzyme Activity (ADME) Assay for rat CYP2C13 (AID 2283121). In a few lines:
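Recombinant rat CYP2C13 with fluorogenic substrate, 0.75 h cell-free incubation; primary screen in duplicate at 10 uM, actives followed in concentration series. Fluorescence loss relative to acetonitrile control indicates inhibition.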

For assay [10], the target named is human AKT serine/threonine Kinase 1 (AKT1), AKT1 (gene 207) (UniProt P31749). Description: NVS_ENZ_hAKT1: NovaScreen (NVS) Enzymatic Assay for human AKT serine/threonine Kinase 1 (AKT1) (AID 2283138). In a few lines:
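Cell-free recombinant enzyme with substrate; activity read by fluorescence intensity after electrophoretic mobility shift separating substrate from product, 1 h after dosing. Single-concentration duplicates at 25 uM, then singleton concentration-response up to 50 uM; loss of signal versus DMSO.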

Assay [11] has as its target human CYP2D6, CYP2D6 (gene 1565) (UniProt P10635). Description: NVS_ADME_hCYP2D6: NovaScreen (NVS) CYP450-related Enzyme Activity (ADME) Assay for human CYP2D6 (AID 2283107). In outline:
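Cell-free assay using recombinant enzyme expressed in insect cells, with fluorescence-intensity readout of enzyme activity 1 hour after chemical dosing. Loss of signal versus acetonitrile negative control indicates inhibition. Primary screen ran in duplicate at 10 uM; actives were retested in concentration series.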

The target in assay [12] is human Acetylcholinesterase (AChE), ACHE (gene 43) (UniProt P22303). Description: NVS_ENZ_hAChE: NovaScreen (NVS) Enzymatic Assay for human Acetylcholinesterase (AChE) (AID 2283129). In a few lines: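 Cell-free colorimetric enzyme-activity assay; compounds read 0.33 hour after dosing, loss of signal vs DMSO baseline. Primary screen in duplicate at 25 uM single concentration, with active compounds retested in concentration series.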
Sequence of human Acetylcholinesterase (AChE), ACHE (gene 43) (P22303 whole entry, looked up): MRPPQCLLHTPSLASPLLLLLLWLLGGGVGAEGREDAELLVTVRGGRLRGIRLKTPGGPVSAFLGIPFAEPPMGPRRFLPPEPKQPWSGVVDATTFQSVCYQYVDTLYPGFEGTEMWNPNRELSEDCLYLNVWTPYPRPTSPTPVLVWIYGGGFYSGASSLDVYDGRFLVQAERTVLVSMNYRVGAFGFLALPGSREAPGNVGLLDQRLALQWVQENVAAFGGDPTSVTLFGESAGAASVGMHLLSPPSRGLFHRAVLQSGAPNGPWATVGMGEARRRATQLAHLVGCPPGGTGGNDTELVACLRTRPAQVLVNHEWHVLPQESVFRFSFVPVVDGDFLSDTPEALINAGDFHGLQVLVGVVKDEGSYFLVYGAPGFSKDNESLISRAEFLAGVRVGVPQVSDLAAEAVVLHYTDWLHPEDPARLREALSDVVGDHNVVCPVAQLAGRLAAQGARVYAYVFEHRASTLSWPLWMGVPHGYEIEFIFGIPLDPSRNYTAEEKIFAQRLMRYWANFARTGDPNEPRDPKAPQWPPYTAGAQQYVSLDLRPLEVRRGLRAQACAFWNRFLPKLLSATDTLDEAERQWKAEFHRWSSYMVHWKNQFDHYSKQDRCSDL

Assay [13] has as its target human CYP4F12, CYP4F12 (gene 66002) (UniProt Q9HCS2). Description: NVS_ADME_hCYP4F12: NovaScreen (NVS) CYP450-related Enzyme Activity (ADME) Assay for human CYP4F12 (AID 2283111). In a few lines:
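Cell-free fluorescence assay of recombinant human CYP4F12 activity on a specific substrate, read 0.5 h after dosing. Primary screen in duplicate at 10 uM, then concentration series for actives; loss of signal fitted against acetonitrile negative control.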

The target in assay [14] is human AMP-activated Protein Kinase, alpha 1 (AMPKa1), PRKAA1 (gene 5562) (UniProt Q13131). Description: NVS_ENZ_hAMPKa1: NovaScreen (NVS) Enzymatic Assay for human AMP-activated Protein Kinase, alpha 1 (AMPKa1) (AID 2283130). In outline: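 Recombinant human AMPKα1 activity was measured cell-free by fluorescent substrate conversion with electrophoretic mobility-shift separation, 1 h after dosing. Duplicate single-point screening was at 25 uM; actives (≥30% inhibition) were retested in concentration-response up to 50 uM.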

In another assay the target is Caspase-3 (Homo sapiens) (UniProt P42574). Description: NVS_ENZ_hCASP3: NovaScreen (NVS) Enzymatic Assay for human Caspase 3 (CASP3) (AID 2283139). In outline:
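Recombinant human caspase-3 from E. coli with a fluorogenic substrate, read by fluorescence 1 h after dosing. Primary screen in duplicate at 25 uM. Actives (for example ≥30% inhibition) rerun as concentration-response up to 50 uM.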

The test system of a further assay is rat CYP2C6, gene 293989. Description: NVS_ADME_rCYP2C6: NovaScreen (NVS) CYP450-related Enzyme Activity (ADME) Assay for rat CYP2C6 (AID 2283120). In a few lines: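 Cell-free recombinant rat CYP2C6 with fluorogenic substrate, read by fluorescence 1 h after dosing; acetonitrile as negative control. Primary screen at 10 uM in duplicate, actives then in concentration-response up to 20 uM.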

The test system of a further assay is rat CYP3A1, gene 25642. Nature of the assay: NVS_ADME_rCYP3A1: NovaScreen (NVS) CYP450-related Enzyme Activity (ADME) Assay for rat CYP3A1 (AID 2283126). In a few lines:
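Cell-free recombinant CYP assay with fluorescent substrate, read 0.5 h after dosing. Screened at 10 uM in duplicate, hits at up to 20 uM in concentration-response; loss of signal versus acetonitrile baseline.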

Sequence of rat CYP2A2, Cyp2a2 (gene 24895) (P15149 whole entry, looked up): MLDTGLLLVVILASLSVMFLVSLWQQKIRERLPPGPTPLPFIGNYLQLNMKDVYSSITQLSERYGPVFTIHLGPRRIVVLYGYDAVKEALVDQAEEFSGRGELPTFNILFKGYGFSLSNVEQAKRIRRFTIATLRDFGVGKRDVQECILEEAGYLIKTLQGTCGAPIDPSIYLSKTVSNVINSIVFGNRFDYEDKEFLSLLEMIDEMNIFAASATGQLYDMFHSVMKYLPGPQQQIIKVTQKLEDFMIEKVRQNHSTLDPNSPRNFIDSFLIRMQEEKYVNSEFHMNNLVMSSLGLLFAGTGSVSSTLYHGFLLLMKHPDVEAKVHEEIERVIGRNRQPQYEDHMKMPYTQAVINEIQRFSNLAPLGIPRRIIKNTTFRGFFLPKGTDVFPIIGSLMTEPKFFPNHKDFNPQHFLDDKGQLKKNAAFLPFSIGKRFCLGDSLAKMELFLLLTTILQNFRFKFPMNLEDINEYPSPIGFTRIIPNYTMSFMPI
Sequence of Cytochrome P450 3A4 (Homo sapiens) (P08684 whole entry, looked up): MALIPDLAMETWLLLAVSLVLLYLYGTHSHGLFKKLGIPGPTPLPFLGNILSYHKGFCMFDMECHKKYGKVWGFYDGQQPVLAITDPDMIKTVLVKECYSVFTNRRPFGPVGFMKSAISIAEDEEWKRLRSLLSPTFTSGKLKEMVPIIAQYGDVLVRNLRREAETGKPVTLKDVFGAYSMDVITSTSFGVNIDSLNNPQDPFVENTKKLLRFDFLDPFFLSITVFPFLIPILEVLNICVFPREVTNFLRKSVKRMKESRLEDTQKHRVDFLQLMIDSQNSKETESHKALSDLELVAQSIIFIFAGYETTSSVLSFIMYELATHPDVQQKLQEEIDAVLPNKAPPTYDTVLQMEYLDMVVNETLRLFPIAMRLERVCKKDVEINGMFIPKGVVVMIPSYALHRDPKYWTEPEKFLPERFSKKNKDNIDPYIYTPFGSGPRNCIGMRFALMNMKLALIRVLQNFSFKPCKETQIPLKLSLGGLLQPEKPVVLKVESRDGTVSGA
Sequence of human Caspase 5 (CASP5), CASP5 (gene 838) (P51878 whole entry, looked up): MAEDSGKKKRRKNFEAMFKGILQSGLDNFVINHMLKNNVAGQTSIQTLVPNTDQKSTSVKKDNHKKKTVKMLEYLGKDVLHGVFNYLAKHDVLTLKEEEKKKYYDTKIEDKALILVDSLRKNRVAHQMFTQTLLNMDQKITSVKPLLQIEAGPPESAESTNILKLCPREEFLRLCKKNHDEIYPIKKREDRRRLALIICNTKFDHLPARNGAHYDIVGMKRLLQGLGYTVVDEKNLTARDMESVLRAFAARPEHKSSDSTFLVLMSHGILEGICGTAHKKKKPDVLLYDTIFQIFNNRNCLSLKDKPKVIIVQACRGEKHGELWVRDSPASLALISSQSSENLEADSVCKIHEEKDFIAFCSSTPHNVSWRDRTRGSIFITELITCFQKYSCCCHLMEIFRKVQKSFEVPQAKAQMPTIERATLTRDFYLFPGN
Sequence of human CYP2D6, CYP2D6 (gene 1565) (P10635 whole entry, looked up): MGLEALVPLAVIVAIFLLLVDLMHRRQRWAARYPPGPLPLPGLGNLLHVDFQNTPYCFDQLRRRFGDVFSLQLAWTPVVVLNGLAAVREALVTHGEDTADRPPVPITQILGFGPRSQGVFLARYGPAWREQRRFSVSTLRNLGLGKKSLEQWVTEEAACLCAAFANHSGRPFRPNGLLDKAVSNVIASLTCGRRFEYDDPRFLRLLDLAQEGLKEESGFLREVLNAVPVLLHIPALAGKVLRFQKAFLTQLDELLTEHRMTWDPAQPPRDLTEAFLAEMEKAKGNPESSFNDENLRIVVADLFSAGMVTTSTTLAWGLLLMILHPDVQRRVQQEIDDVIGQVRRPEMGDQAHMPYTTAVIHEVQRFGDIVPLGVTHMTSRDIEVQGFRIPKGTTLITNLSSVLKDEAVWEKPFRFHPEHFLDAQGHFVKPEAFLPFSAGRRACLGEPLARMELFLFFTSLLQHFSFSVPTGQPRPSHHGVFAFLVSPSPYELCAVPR
Sequence of rat CYP2A1, Cyp2a1 (gene 24894) (P11711 whole entry, looked up): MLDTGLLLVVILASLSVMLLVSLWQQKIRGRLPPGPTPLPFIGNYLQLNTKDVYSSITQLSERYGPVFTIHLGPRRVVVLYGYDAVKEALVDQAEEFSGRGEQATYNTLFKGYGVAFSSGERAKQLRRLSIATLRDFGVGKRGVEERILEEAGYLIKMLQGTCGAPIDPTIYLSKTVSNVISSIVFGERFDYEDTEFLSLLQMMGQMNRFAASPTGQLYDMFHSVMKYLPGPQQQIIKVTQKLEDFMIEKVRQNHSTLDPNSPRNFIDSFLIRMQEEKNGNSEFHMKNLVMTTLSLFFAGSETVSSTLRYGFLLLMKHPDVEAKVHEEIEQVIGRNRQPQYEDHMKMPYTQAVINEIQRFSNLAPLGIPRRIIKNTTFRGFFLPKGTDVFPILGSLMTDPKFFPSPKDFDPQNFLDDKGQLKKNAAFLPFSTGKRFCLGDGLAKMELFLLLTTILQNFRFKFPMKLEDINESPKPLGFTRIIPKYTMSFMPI
Sequence of rat CYP2C11, Cyp2c11 (gene 29277) (P08683 whole entry, looked up): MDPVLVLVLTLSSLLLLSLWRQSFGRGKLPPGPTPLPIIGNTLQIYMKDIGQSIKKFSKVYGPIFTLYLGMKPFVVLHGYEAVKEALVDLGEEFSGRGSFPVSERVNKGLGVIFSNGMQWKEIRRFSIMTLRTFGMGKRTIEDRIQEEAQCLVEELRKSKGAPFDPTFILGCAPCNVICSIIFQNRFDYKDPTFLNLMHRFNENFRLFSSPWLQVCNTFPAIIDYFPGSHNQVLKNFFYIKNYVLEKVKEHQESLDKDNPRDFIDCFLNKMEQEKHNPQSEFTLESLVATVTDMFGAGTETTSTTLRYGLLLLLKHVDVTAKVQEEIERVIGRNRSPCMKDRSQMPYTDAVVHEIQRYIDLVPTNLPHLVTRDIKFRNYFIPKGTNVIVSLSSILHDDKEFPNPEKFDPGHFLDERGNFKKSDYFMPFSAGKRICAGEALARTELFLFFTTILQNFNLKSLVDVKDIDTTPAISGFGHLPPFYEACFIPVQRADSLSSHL
Sequence of human CYP4F12, CYP4F12 (gene 66002) (Q9HCS2 whole entry, looked up): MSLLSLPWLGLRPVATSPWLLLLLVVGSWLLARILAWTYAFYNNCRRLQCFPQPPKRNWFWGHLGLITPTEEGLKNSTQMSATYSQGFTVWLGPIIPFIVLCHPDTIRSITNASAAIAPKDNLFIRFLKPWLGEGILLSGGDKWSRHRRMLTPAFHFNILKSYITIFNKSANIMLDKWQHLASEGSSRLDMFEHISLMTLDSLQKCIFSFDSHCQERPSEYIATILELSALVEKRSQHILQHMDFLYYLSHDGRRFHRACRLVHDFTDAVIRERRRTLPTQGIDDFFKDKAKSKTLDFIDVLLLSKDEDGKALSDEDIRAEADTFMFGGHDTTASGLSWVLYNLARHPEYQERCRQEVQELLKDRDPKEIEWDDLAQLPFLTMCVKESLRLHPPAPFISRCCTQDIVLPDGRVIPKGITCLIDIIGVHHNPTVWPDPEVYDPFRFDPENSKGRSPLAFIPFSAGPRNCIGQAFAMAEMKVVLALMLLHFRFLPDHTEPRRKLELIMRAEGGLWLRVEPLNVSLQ
Sequence of Caspase-3 (Homo sapiens) (P42574 whole entry, looked up): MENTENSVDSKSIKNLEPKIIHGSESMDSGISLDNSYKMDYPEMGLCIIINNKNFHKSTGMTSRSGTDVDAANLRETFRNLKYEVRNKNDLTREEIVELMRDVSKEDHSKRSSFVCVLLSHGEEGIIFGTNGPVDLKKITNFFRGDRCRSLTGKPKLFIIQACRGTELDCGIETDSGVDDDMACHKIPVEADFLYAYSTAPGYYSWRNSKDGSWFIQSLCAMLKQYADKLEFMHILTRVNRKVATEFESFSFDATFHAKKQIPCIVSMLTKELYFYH

`BrCCBr`: in assay [1], the molecule was classed as inactive.
With `Nc1ncc([N+](=O)[O-])s1`, the AC50 in [2] is 9060 nM (active).
For the molecule `CC1(C)CCC(Cc2ccc(Cl)cc2)C1(O)Cn1cncn1` (stereo not drawn), the AC50 was 0.419 µM (active) in assay [3]; 2750 nM (active) in assay [4]; 0.304 µM (active) in assay [5]; 2500 nM (active) in assay [6]; 40.4 nM (active) in assay [1]; 385 nM (active) in the assay with rat CYP2B1, gene 24300. Also, the AC50 in assay [7] is 121 nM (active); in [8], 5150 nM (active); in [9], 1170 nM (active).
As for `ClC1(Cl)C2(Cl)C3(Cl)C4(Cl)C(Cl)(Cl)C5(Cl)C3(Cl)C1(Cl)C5(Cl)C24Cl` (stereo not drawn), in assay [10], the molecule was called inactive.
Consider `CC12CC1(C)C(=O)N(c1cc(Cl)cc(Cl)c1)C2=O` (stereo not drawn), for which the call in assay [4] was inactive. Moreover, the AC50 in assay [6] is 881 nM (active); in assay [1], 4980 nM (active).
`CC(C)(c1ccccc1)c1ccc(O)c(C(C)(C)c2ccccc2)c1`: the outcome in [4] was inactive.
In the case of `CC(C)(C)c1cc(O)ccc1O`, the AC50 in assay [11] was 7540 nM (active); in [3], 5.93 µM (active); in assay [5] it was 5.9 µM (active). For the same molecule, the outcome in [4] and in assay [12] was inactive.
Regarding `CC(=O)[O][Hg][c]1ccccc1`, the half-maximal activity concentration (AC50) in assay [11] is 4160 nM (active); in assay [3], 9.85 µM (active); in assay [4], 1280 nM (active); in assay [13] it was 1900 nM (active); in assay [5], 1.04 µM (active); in assay [12], 40000 nM (active). In addition, the AC50 in assay [14] was 14000 nM (active); in assay [2], 1800 nM (active); with Caspase-3 (Homo sapiens), 25000 nM (active).
In the case of `Nc1ccc(-c2ccc(N)c(Cl)c2)cc1Cl`, the AC50 in [3] was 1.24 µM (active); in assay [5] it was 2.34 µM (active).
Turning to `COP(=S)(OC)Oc1ccc(Sc2ccc(OP(=S)(OC)OC)cc2)cc1`, the AC50 is 505 nM (active) and 5.52 µM (active) in assay [3]; 4.32 µM (active) and 1.06 µM (active) in assay [5]; 8460 nM (active) in [7]; 2960 nM (active) in the assay with rat CYP2C6, gene 293989; 9920 nM (active) in the assay with rat CYP3A1, gene 25642.
As for `O=S(=O)(c1ccc(Cl)cc1)c1ccc(Cl)cc1`, the AC50 in assay [5] was 1.39 µM (active) and 821 nM (active).
